The campaign covered roughly 15,000 compounds. About 60 (0.4%) were called active. Rule as the data show it: active = activation above about 2.2%; inactive = the rest. The full list was thinned out, with actives kept by preference.
Assay: activates NOTCH signaling in reporter cells (AID 434982)
Details: NOTCH signaling luciferase reporter cells, luminescence; at 2.5 µM; stronger effect = higher value

activation, inactive:
COC(=O)c1ccccc1NC(=O)c1ccc(Oc2cc(Cl)cc(Cl)c2)o1 -0.31%
Nc1nc(C23CC4CC(CC(C4)C2)C3)cs1 -0.6%
N#C/C(=C\C=C\c1ccccc1)c1nc2ccccc2[nH]1 -5.39%
CC1CN(c2ccc(NC(=S)NCc3cccs3)cc2)CC(C)O1 (stereo unspecified) -0.73%
CSc1nnc(-c2ccc(C(F)(F)F)cn2)o1 0.03%
CC(C)(C)c1csc(Sc2ccc([N+](=O)[O-])cc2[N+](=O)[O-])n1 -0.69%
Cc1nc(-c2nnc(SCC(=O)c3ccc(F)cc3)n2C)cs1 -0.64%
Cn1c(S(=O)(=O)O)nc2ccccc21 -0.35%
CN(n1cnc2ccccc2c1=O)S(=O)(=O)c1cc(Cl)sc1Cl -0.39%
O=S(=O)(CCSc1ccccc1NS(=O)(=O)c1cccs1)c1ccc(Cl)cc1 -0.38%
Cn1c(SCC(=O)c2ccc(Cl)cc2)nnc1-c1cnccc1C(F)(F)F -0.25%
CC(C)S(=O)(=O)c1cscc1N/C=C(/C#N)C(=O)C1CC1 0%
CC(C)(C)OC(=O)n1ccc2cc(Br)ccc21 -0.83%
O=C(Nc1ccccc1C(=O)NC1CCSC1)c1cccc(Cl)c1 (stereo unspecified) -0.57%
O=c1o[nH]c(-c2ccccc2)c1N=Nc1c(F)cccc1Cl 0.09%
COC(=O)c1sccc1S(=O)(=O)Nc1ccccc1Sc1ncnc2c(C)csc12 -0.68%
COC(=O)c1scc(S(=O)(=O)Cc2ccco2)c1N/N=C(\C#N)S(=O)(=O)C(C)C 0.15%
Cc1ccc(S(=O)(=O)N/N=C/c2ccc(O)cc2O)cc1 -0.7%
Cc1noc(C)c1C(=O)c1c(C)[nH]n(-c2ccccc2)c1=O 0.14%
Cc1cccc(Cl)c1NC(=S)NCCNC(=O)OC(C)(C)C -0.1%
O=C(CN1CCOCC1)NNC(=O)c1cccs1 -0.03%
Cc1nc2ccccn2c1C(=O)N/N=C/c1cn(-c2ccccc2)nc1-c1cccs1 -0.2%
O=C(O)C1CC2CC1CCC2O (stereo unspecified) -0.37%
O=C(Sc1ccccc1)c1ccc(C(F)(F)F)cc1 -0.46%
N#C/C=C/c1ccc(C(F)(F)F)cc1[N+](=O)[O-] -0.41%
COc1cccc(/C=N/NC(=S)Nc2cc(C(F)(F)F)cc(C(F)(F)F)c2)c1O -0.66%
CC(C)c1ccc(NNS(=O)(=O)c2ccc(Cl)c(Cl)c2)cc1 -0.45%
CCOC(=O)Cc1cnc(NN=C2C3CC4CC(C3)CC2C4)s1 -0.83%
COC(=O)c1ccccc1-c1c2ccc(=O)cc-2oc2cc(O)ccc12 -0.07%
COC(=O)c1ccc(S(=O)(=O)N2CCN(c3ccc([N+](=O)[O-])cn3)CC2)n1C 0.16%
N/C(=N\OCc1noc(-c2ccsc2)n1)c1ccc(C(F)(F)F)cc1 -0.33%
CCOC(=O)c1cc(CC)sc1NC(=O)c1cccnc1Oc1ccccc1 0.22%
CCOC(=O)C(=CNc1cc(C(F)(F)F)ccc1NCc1ccccc1)C(=O)OCC -0.25%
N#Cc1c(-c2cccs2)cc(-c2cccs2)nc1N -0.55%
COC(=O)c1ccc2snnc2c1 -0.29%
O=C(O)/C=C/C(=O)Nc1ccc(NC(=O)c2ccccc2O)cc1 0.22%
O=C(N/N=C/c1cccs1)C(=O)Nc1ccc(Cl)c(Cl)c1 -0.5%
O=C(Cn1nnc(N2CCOCC2)n1)N/N=C/c1ccc(-c2cccc([N+](=O)[O-])c2)o1 -0.66%
OC(COc1ccc(Cl)c(Cl)c1)CN1CCC(Nc2nccc(C(F)(F)F)n2)CC1 (stereo unspecified) -0.76%
Cc1noc(C)c1C(=O)Oc1cccc2cccnc12 0.63%
O=C(Cc1cccc2ccccc12)NNC(=O)Nc1ccc(Cl)cc1 -0.03%
Cn1cc(Cl)c(/C=C(\C#N)C(N)=O)n1 -0.29%
CSc1sc(C(=O)Nc2cccc(Cl)c2)c(-c2cccs2)c1C#N -0.76%
CCOC(=O)/C=C(/Nc1ccccc1SC)c1ccccc1 -0.36%
N#Cc1cc([N+](=O)[O-])c(N2CCCC2)cc1N1CCCC1 -0.6%
N#Cc1ccc(-c2csc(COc3ccccc3Cl)n2)cc1 0.49%
CCCN(CCC)S(=O)(=O)c1ccc(C(=O)Oc2c(C)cccc2OC)cc1 0.36%
Cc1nc(-c2ccccn2)n2nnnc2c1Cl -0.27%
CCOC(=O)C(=CNc1nc(-c2ccc(Cl)cc2)cs1)C(=O)OCC -0.64%
Cc1ccc(S(=O)(=O)NC(=O)NNc2ncnc3scc(-c4ccccc4)c23)cc1 -0.88%
Cc1nc2c(ncn2-c2ccccc2)c(=O)n1NC(=O)CN1CCCC1 -4.07%
Cc1ccc(CSC(=N)N)cc1 0.1%
N#C/C(=C\c1cccs1)C(=O)NCCc1c[nH]c2ccccc12 0.42%
Cc1c(S(=O)(=O)N2CCOCC2)ccc(Cl)c1F -1.27%
CCOC(=O)/C(C#N)=C/N=C(N/N=C/c1cccs1)SC -0.19%
NNC(=O)c1csc(-c2ccc(C(F)(F)F)cn2)n1 -0.19%
CC1=NOC(=O)/C1=C\c1ccccc1 -0.92%
COC(=O)C(C#N)c1ccc(C(F)(F)F)cc1[N+](=O)[O-] (stereo unspecified) -0.67%
O=C(CSc1nnc(-c2ccncc2)o1)N1CCc2ccccc21 -0.94%
Cc1onc(-c2ccccc2Cl)c1NC(=O)N1c2ccc(F)cc2CCC1C (stereo unspecified) -0.44%
CNC(=S)NNC(=O)CSc1cccs1 1.08%
O=C(Nc1ccc(OC(F)F)cc1)Nc1coc(-c2ccccc2)c1 -0.11%
COC(=O)c1cc(OC)c(OC)cc1NC(=O)CSc1ccc(Cl)cc1 -0.78%
Oc1ccccc1C=Nc1ccc(F)cc1 -0.14%
CC(=O)/C(=C\N(C)C)c1ncccc1[N+](=O)[O-] 0%
O=C1Nc2ccccc2C12NNC(=S)NN2 -0.45%
Cc1[nH]c2c(F)cc(F)cc2c(=O)c1I -0.36%
Cc1nc(-c2ccccc2)sc1-c1nnc(C2CC2)o1 -0.45%
Cc1ccc(NC(C(=O)O)c2ccccc2)cc1 (stereo unspecified) -0.61%
CCOC(=O)c1c(C)nn(-c2ncccc2NC(=O)Nc2cccc(Cl)c2Cl)c1C -0.32%
COc1ccc(OC(=O)/C=C/c2sc3ccccc3c2C)cc1 -0.25%
O=C(Cn1c(=Nc2ccc(F)cc2)oc2ccccc2c1=O)c1ccccc1 -0.66%
O=c1[nH]c2ccccc2c(=O)n1CCSc1ccc(Cl)cc1 -0.73%
CNC(=S)NNC(=O)c1cc(C)on1 -0.11%
FC(F)(F)c1cc(-c2ccc(Br)cc2)n[nH]1 0.22%
NC(=O)C1CCN(CC(O)COc2ccc(Cl)c(Cl)c2)CC1 (stereo unspecified) -0.63%
COC(OC)c1ccc(C#N)c(SCC(=O)Nc2ccc(C(F)(F)F)cc2)n1 -0.25%
COc1cccc(NC(=S)NNC(=S)NC2CC3CCC2C3)c1 (stereo unspecified) -0.54%
CN(C)/C=C1/C(=O)NN=C1CSc1ccc(Cl)cc1 -0.25%
CN(C)c1ccc(/C=C(\C#N)S(C)(=O)=O)c(Cl)c1 -0.47%
CSc1nsc(SC)c1C(=O)NC(=O)NNc1ccc(F)c(Cl)c1 -0.35%
O=C(O)c1ncoc1-c1cccc(Cl)c1 -0.29%
CC(C)(C)NC(=O)NCC(c1ccc[nH]1)C(F)(F)F (stereo unspecified) -0.29%
O=S(=O)(NC1Cc2ccccc2C1)c1ccc(-c2csnn2)cc1 -0.03%
COC(=O)/C(=C/c1ccccc1)c1ccccc1 -0.19%
CCOC(=O)c1ccc(NC)c(N)c1 -0.75%
N#Cc1ccc(Oc2ccc(Cl)cc2)c([N+](=O)[O-])c1 -0.29%
Cc1c(NC(=S)Nc2ccccc2)c(=O)n(-c2ccccc2)n1C -0.19%
CCCCc1c(O)cc(-c2ccccc2)n(Cc2ccccc2)c1=O -0.19%
CC(=O)N1c2ccccc2C=Cc2ccccc21 -5.39%
COc1ccc(CCN=C(C)c2cc(Cl)cc(Cl)c2O)cc1OC -0.13%
Cc1cc(C)nc(NC(=S)c2ccc(NC(=O)/C=C/C(=O)O)cc2)n1 -0.56%
CCCCCCCN=C(C)c1ccccc1O -0.3%
c1ccc(-c2nsc(N3CCNCC3)n2)cc1 0.94%
N#Cc1nccnc1N1CCN(C(=O)c2ccccc2)CC1 -0.2%
O/N=C/c1ccc(F)c(Cl)c1 0.44%
CC(=O)N1C=CC(c2c[nH]c3ccccc23)C=C1 -0.43%
Clc1ccc(C=NCc2cccnc2)c(Cl)c1 -0.28%
O=c1[nH]cc(Br)c(=O)[nH]1 -0.83%
CS(=O)(=O)Nc1ccc(/C(N)=N/OC(=O)c2cccs2)cc1 -0.39%
O=[N+]([O-])c1ccc(CSc2nnc(-c3ccncc3)o2)cc1 0.14%

From PubChem BioAssay AID434982 (The Scripps Research Institute Molecular Screening Center, 2010)
